Measured values: a collection of fitness landscapes (doi:10.1126/science.1257360)
Whole data set: some 140,000 sequences, median “enrichment ratio after two sorts for PhoP signalling” near 0, cut for the highest 2% near 11. Only a selection was taken, and the highest values are over-represented in it overall.

B1: PhoQ; a variant is named by its letters at X, in order, P23837 (parent)
chain: MKKLLRLFFPLSLRVRFLLATAAVVLVLSLAYGMVALIGYSVSFDKTTFRLLRGESNLFYTLAKWENNKLHVELPENIDKQSPTMTLIYDENGQLLWAQRDVPWLMKMIQPDWLKSNGFHEIEADVNDTSLLLSGDHSIQQQLQEVREDDDDAEMTHSVAVNVYPATSRMPKLTIVVVDTIPVELKSSYMVWSWFIYVLSANLLLVIPLLWVAAWWSLRPIEALAKEVRELEEHNRELLNPATTRELTSLVRNLNRLLKSERERYDKYRTTLTDLTHSLKTPLXXLQXXLRSLRSEKMSVSDAEPVMLEQISRISQQIGYYLHRASMRGGTLLSRELHPVAPLLDNLTSALNKVYQRKGVNISLDISPEISFVGEQNDFVEVMGNVLDNACKYCLEFVEISARQTDEHLYIVVEDDGPGIPLSKREVIFDRGQRVDTLRPGQGVGLAVAREITEQYEGKIVAGESMLGGARMEVIFGRQHSAPKDE

Variants of: B1
Assay: enrichment ratio after two sorts for PhoP signalling (ratio (wild type AVST 3.29)); higher = more functional
Conditions: with PhoP (E. coli)

Variant	enrichment ratio
MGHD	≤ 0.25
TSDS	0.648
FMNE	≤ 0.25
QEAQ	≤ 0.25
SRAQ	≤ 0.25
SLAQ	3.9
NEAQ	≤ 0.25
TEAQ	28
SEAQ	13.7
LILM	≤ 0.25
MPQI	≤ 0.25
IQHE	≤ 0.25
EPTW	≤ 0.25
SMAC	12.5
GMAC	≤ 0.25
NMAC	≤ 0.25
KMAC	≤ 0.25
TMAC	28.2
NNAC	≤ 0.25
CMAC	23.4
SMPC	≤ 0.25
SMTC	8.15
VQIW	≤ 0.25

Variant	enrichment ratio
NELI	≤ 0.25
MAEF	≤ 0.25
RVFY	≤ 0.25
SKNN	≤ 0.25
NLIQ	≤ 0.25
KALY	≤ 0.25
NALY	≤ 0.25
KYLK	≤ 0.25
SALY	11.8
SALK	15.2
SPLK	≤ 0.25
QILN	≤ 0.25
NALN	≤ 0.25
CALN	65
SAVT	0.95
SALT	11.2
SAAT	3.66
AFGW	≤ 0.25
DHYR	≤ 0.25
VAYT	≤ 0.25
QIHG	2.32
YSRD	≤ 0.25
NFVV	≤ 0.25

Variant	enrichment ratio
SAMG	5.01
SALN	11.9
KALN	≤ 0.25
SACN	9.88
SALS	11.5
SAPA	≤ 0.25
SAMK	17.9
SAMS	7.54
SALA	5.84
SYEW	≤ 0.25
PEIY	≤ 0.25
VINR	≤ 0.25
ELMR	≤ 0.25
DFTI	≤ 0.25
SPMM	≤ 0.25
SYMM	0.307
KFMM	≤ 0.25
LCMM	26.9
NQMM	≤ 0.25
FQMM	5.91
SAMM	12.7
SEMM	32.5
TQMM	57.7

Variant	enrichment ratio
SRMM	1.64
SIMM	1.49
LCWM	≤ 0.25
PFQY	≤ 0.25
GAKN	≤ 0.25
FYYW	≤ 0.25
FFHN	≤ 0.25
SYFV	≤ 0.25
WNTR	≤ 0.25
WKFY	≤ 0.25
EDEV	≤ 0.25
TFAW	≤ 0.25
HTHM	≤ 0.25
YRCS	≤ 0.25
RLLR	≤ 0.25
SSMM	19.1
STMM	18.6
SWMM	≤ 0.25
RGMM	≤ 0.25
TGMM	16
YAMM	3.27
YYMM	≤ 0.25
NGMM	≤ 0.25

Variant	enrichment ratio
YTMM	11.8
KYMM	≤ 0.25
SQMM	3.97
APTA	≤ 0.25
HDAK	≤ 0.25
NSKR	≤ 0.25
FYPF	≤ 0.25
SSWP	≤ 0.25
IRWL	≤ 0.25
QACS	≤ 0.25
PGDN	≤ 0.25
GRMN	≤ 0.25
NMLY	≤ 0.25
YHMM	≤ 0.25
QPMM	≤ 0.25
MTMM	59.5
MMMM	≤ 0.25
FTMM	12.1
NHMM	≤ 0.25
SHMM	2.18
NIMM	16
FSMM	4.33
THMM	17.6

Variant	enrichment ratio
GGMM	≤ 0.25
WIMM	≤ 0.25
PMCS	≤ 0.25
REDA	≤ 0.25
PAGC	≤ 0.25
YDLP	≤ 0.25
IRNP	≤ 0.25
DPYV	2.59
EAKL	≤ 0.25
YSWM	≤ 0.25
YSMM	14.3
VTTS	≤ 0.25
SLMM	5.51
YEMM	16.1
YERM	≤ 0.25
KCMM	≤ 0.25
VTGM	≤ 0.25
YEGM	≤ 0.25
NRMM	≤ 0.25
VTTM	16.4
SCMM	14.4
RADI	≤ 0.25
MQSS	≤ 0.25

Variant	enrichment ratio
NLSW	≤ 0.25
FRTV	≤ 0.25
NQTP	≤ 0.25
GFHH	≤ 0.25
SQRD	≤ 0.25
VHHE	≤ 0.25
VYMM	≤ 0.25
VTMM	12.1
GQMM	11.4
YEMS	14.7
TYMM	2.16
TCMM	11.8
GYMM	0.253
VCMM	2.29
YEMW	≤ 0.25
YEMV	2.64
VTPM	≤ 0.25
GTMM	5.34
